Experimental data taken from PubChem BioAssay AID2401 (Southern Research Specialized Biocontainment Screening …, 2010).
Out of some 2,200 compounds screened, about 530 (24%) were called active. Not all results are given here. Potency and affinity values are given separately. Values without a mark were called inactive.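 Rule for the calls: active = inhibition above a set limit at one or more concentrations of the dose series; inactive = inhibition under that limit at every dose.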

Assay: nmpC-GFP reporter counter-screen in S. Typhimurium, dose response, counter-screen for PhoP regulon inhibitor project, Salmonella Typhimurium, GFP fluorescence (AID 2401);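 note: S. typhimurium with Mg-insensitive nmpC-GFP reporter grown at 10 µM Mg2+; drop in reporter fluorescence reflects general culture growth inhibition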
Details: 4 h; series mostly up to 150 µM; inhibition: at the top concentration

| Structure (SMILES) | inhibition [%] |
| --- | --- |
| Cc1ccc(Oc2ccc3c(c2)C(=O)N(c2ccc(S(=O)(=O)Nc4nccs4)cc2)C3=O)cc1 | 7.08 |
| CN(C)C(CNC(=O)Nc1cccc(Cl)c1)c1cccnc1 (centres undefined) | 1.17 |
| COc1ccc(N2CCN(C(=O)C3CCCO3)CC2)cc1 (centres undefined) | -22.8 |
| CN1C(=O)CC(P(=O)(c2ccccc2)c2ccccc2)N(C)C1=O (centres undefined) | -7.16 |
| c1ccc(OCCCN2CCCC2)cc1 | -15.8 |
| O=C(C1CCN(C2CC(=O)N(Cc3ccccc3)C2=O)CC1)N1CCCCCC1 (centres undefined) | -3.78 |
| COc1cccc(NC(=O)Cn2c(=O)n(CCCC(=O)NCc3ccco3)c(=O)c3ccccc32)c1 | -20.7 |
| Nc1ccc2oc(=O)c3ccccc3c2c1 | 28.1 |
| Nc1ccc2oc3ccccc3c2c1 | 24.6 |
| COC(=O)c1sccc1NC(=O)CSc1ccccc1NS(=O)(=O)c1ccc(Cl)cc1 | 0.18 |
| Cc1ccc(N2C(=O)CC(n3ccnc3)C2=O)cc1C (centres undefined) | -14.9 |
| CCN(CC)CCCn1c(=S)[nH]c2cc(OC)c(OC)cc2c1=O | -13.4 |
| CC(=O)C1=C(C)Nc2ncnn2C1c1ccccc1OCc1ccccc1 (centres undefined) | -13.7 |
| CCOc1ccc(-n2c(SCc3nc(-c4ccc(C)cc4)no3)nnc2-c2ccncc2)cc1 | -19.1 |
| O=S(=O)(Nc1ccc2c(c1)nc1n2CCN(Cc2ccccc2)C1)c1ccc(Cl)cc1 | 6.97 |
| Nc1cccc(-c2nc3ccc(N)cc3s2)c1 | 5.38 |
| Cn1c(=N)n(CC(=O)c2ccc(Br)s2)c2ccccc21 | 28.3 |
| O=C(NCc1ccco1)c1ccc(Br)s1 | 17.5 |
| O=C(Nc1cccn(Cc2c(Cl)cccc2Cl)c1=O)c1ccccc1Cl | -24.5 |
| CCCCCCOC(=O)Sc1nc2ccccc2o1 | -11.3 |

| Structure (SMILES) | inhibition [%] |
| --- | --- |
| COc1ccccc1OCc1ccc(C(=O)N2CCN(C(=O)c3ccco3)CC2)cc1 | -36.5 |
| COc1ccc(/C=C/C(=O)O)cc1COc1cccc(C)c1 | -6.94 |
| Clc1ccc(OCCn2cnc3ccccc32)cc1 | -6.12 |
| COc1ccc(C(=O)C(CO)Oc2ccccc2OC)cc1OC (centres undefined) | -26 |
| S=C(Nc1ccccc1)Nc1nc2ccccc2n1CCOc1ccc(Cl)cc1 | 4.16 |
| Cc1cccc(OCCCSc2nc3ccc(C)cc3[nH]2)c1 | -8.67 |
| COc1ccccc1NC(=S)NNC(=O)c1c(Cl)c(C)nn1C | -25.9 |
| Cc1ccc(Nc2nc(CSc3nnc(-c4cccnc4)n3-c3ccccc3F)cs2)cc1 | -13 |
| O=C(c1cccc(S(=O)(=O)N2CCOCC2)c1)N1CCCC1 | -2.72 |
| O=C(c1ccccc1)N1CCSC1=S | 3.7 |
| Cn1c(-c2ccc3nc(N)sc3c2)nc2cc(N)ccc21 | 3.83 |
| Nc1ccc(Nc2ccccc2N)cc1 | 30.3 |
| Cc1cc2c(c(=O)n1C)C(Cc1ccccc1)C(C#N)=C(N)O2 (centres undefined) | -10.2 |
| O=C(CSc1nc2[nH]ncc2c(=O)[nH]1)N1CCCCC1 | 7.9 |
| C=CCNC(=S)NNC(=O)c1cccn(Cc2ccc(Cl)cc2)c1=O | 5.72 |
| COc1ccc(-c2cc(N3CCCC3)n3ncnc3n2)cc1 | 19.9 |
| COC(=O)Cn1c(C)nc2ccccc21 | -8.98 |
| COc1ccc(OCCSc2nnc3sc4ccccc4n23)cc1 | -14.9 |
| Cc1ccc(OCc2nc3ccccc3[nH]2)cc1 | -11.2 |
| CNc1ncc(Cc2ccccc2)s1 | -8.16 |

| Structure (SMILES) | inhibition [%] |
| --- | --- |
| CCn1c(SCc2ccc(F)cc2)nnc1C1CCN(S(=O)(=O)c2ccc(OC)cc2)CC1 | -14.3 |
| O=C1CC(c2ccco2)CC(O)=C1C=Nc1cc(Cl)cc(Cl)c1 (centres undefined) | -34.6 |
| c1csc(C2Nc3ccccc3-c3nc4ccccc4n32)c1 (centres undefined) | 8.7 |
| C=CCOc1ccc(Br)cc1/C=N/O | -15.1 |
| O=C(Cc1cn2ccsc2n1)Nc1ccccc1Oc1ccccc1 | -15 |
| CCn1c2ccccc2c2cc(N)ccc21 | 27.9 |
| CC(C)(C)c1ccc(C(=O)Nc2ccc(C=C(C#N)C#N)cc2)cc1 | -12.7 |
| C=CCNC(=O)CC(=O)N/N=C/c1ccc(C(=O)OC)cc1 | 12.4 |
| Cc1[nH]nc2c1C(c1cc(Br)cs1)C(C#N)=C(N)O2 (centres undefined) | 9.05 |
| Cc1cc(C)cc(-n2nc(C)cc2N)c1 | -13.9 |
| N#CC(CC(=O)c1ccc(F)cc1)c1ccc2c(c1)OCO2 (centres undefined) | -3.09 |
| CCn1c(Cc2c(C)[nH]c3ccccc23)n[nH]c1=S | -6.66 |
| O=c1[nH]c2ccccc2n1C1=CCCC1 | -20.4 |
| c1ccc2c3c([nH]c2c1)-c1[nH]ncc1CC3 | -22.3 |
| Nc1c(C(=O)NCCc2ccc(Cl)cc2)sc2ccc(S(=O)(=O)N3CCCCC3)cc12 | 36.1 |
| CSc1cccc(NC(=O)c2ccco2)c1 | -0.61 |
| CC1N(C)c2cc(NC(=O)c3ccco3)ccc2C1(C)C (centres undefined) | -27.2 |
| Cc1oc(CC(C)C)c(CN2CCCC2)c1C(=O)O | 4.83 |
| COc1ccc2c(c1)[nH]c1c(N3CCN(Cc4ccc5c(c4)OCO5)CC3)ncnc12 | -9.05 |
